TbPYK inhibitor – inhibitors of Trypanosoma brucei pyruvate kinase; TbPYK enzyme, Kinase-Glo Plus ATP luminescence, 45 min; Potency, µM (doses to about 76.8 µM), actives largely listed as inhibitors; 410,000 tested, 0.12% active; also: nearly all actives have a fitted effect of over 50% in size
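Activity of T. brucei pyruvate kinase was followed by Kinase-Glo Plus luminescence after the enzyme reacted 45 min at room temperature with 130 uM ADP (final) and substrate. Test compounds were added before ADP at multiple concentrations.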
Giardia FBPA inh – inhibitors of Giardia lamblia fructose-1,6-bisphosphate aldolase. A8B2U2. purified Giardia FBPA. Potency, µM (doses to about 59.6 µM), hits mostly inhibitors. 290,000 tested, 0.71% active. AID 2451; also: nearly all actives have a fitted effect of over 55% in size
Target sequence (A8B2U2 whole entry, looked up): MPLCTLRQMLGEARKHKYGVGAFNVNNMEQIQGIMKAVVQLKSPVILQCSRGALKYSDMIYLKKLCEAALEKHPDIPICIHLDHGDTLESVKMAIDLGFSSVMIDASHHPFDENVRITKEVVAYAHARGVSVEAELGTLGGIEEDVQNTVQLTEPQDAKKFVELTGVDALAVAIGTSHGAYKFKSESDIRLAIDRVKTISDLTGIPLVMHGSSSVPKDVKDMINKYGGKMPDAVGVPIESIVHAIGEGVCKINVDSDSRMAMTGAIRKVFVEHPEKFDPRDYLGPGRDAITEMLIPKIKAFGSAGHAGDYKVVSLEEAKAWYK
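Giardia FBPA (40 nM reagent) was preincubated 10 min at RT with compound (up to 57.5 uM final), then substrate plus GAPDH/TPI/NAD/arsenate coupling system with diaphorase/resazurin was added; resorufin fluorescence (525/598 nm) was read after 20 min.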
Sm TGR inh – S. mansoni TGR enzyme inhibition. purified TGR, DTNB reduction, TNB absorbance 405 nm. AID 485364. Potency, µM (top dose mostly 114 µM), usual class: inhibitors. 360,000 tested, 3% active; also: nearly all actives have a fitted effect of over 60% in size
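First, TGR (20 nM dispensed) and NADPH were mixed with compound. Second, a 15 min room-temperature incubation followed. Third, further NADPH and then DTNB were added to start the reaction. Finally, TNB absorbance was monitored kinetically.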
Shiga inhibitor – blocks Shiga toxin action in Vero cells; Vero cells, Shiga toxin protein synthesis inhibition reporter; inhibition, % at 38.7 µM; 290,000 tested, 9.2% active; in the data active = inhibition mostly above about 28%, no sharp cut-off; inactive = mostly below about 43%
LmPK inhibitor – inhibitors of Leishmania mexicana pyruvate kinase; Q27686; purified LmPK, Kinase-Glo ATP luminescence, 1 h; Potency, µM (titrated, usually from 57.5 µM), actives largely listed as inhibitors; 290,000 tested, 0.37% active; AID 1721
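0.1 nM LmPK, 0.5 mM PEP, 0.1 mM ADP; 50 mM imidazole pH 7.2, 7 mM MgCl2, 50 mM KCl; 1 h RT. Kinase-Glo luminescence readout, normalized to no-enzyme (full inhibition) and uninhibited wells.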
CHX counter – counter-screen hit for Shiga toxin inhibitors, cycloheximide. 300,000 tested, 12% active. max response, %. cell reporter, cycloheximide protein synthesis inhibition counterscreen; in the data active = max response mostly above about 13%, no sharp cut-off; inactive = mostly below about 14%; also: read at 38.3 µM for the half of the compounds with a filed dose
A number is an active result; n = inactive; u = inconclusive; x = not tested or not shown; + = active, no number; [ ] = dose if it differs, or a comment. The sample as a whole holds a higher share of hits than the screen did. Unless noted, calls follow the shape of the dose curve; as a rule, active = well fitted curve in the direction sought with a large enough effect; inconclusive = small, poorly fitted or top-dose-only effect, or another doubt; inactive = no such curve, though single readings can be large; an effect the other way counts as inactive or inconclusive.

SMILES	TbPYK inhibitor	Giardia FBPA inh	Sm TGR inh	Shiga inhibitor	LmPK inhibitor	CHX counter
Clc1ccc(Nc2ccc(Cl)nn2)cc1	n	n	n	47.8	n	n
O=C(Cn1ncc2c3ccccc3n(Cc3cccc(Cl)c3)c2c1=O)NC1CCCCCC1	n	x	n	x	x	x
Cc1cc(O)c(C(c2ccccc2)N2CCN(c3ccc(F)cc3)CC2)c(=O)n1Cc1ccco1 (stereo unspecified)	n	x	3.55µM	x	x	x
Cc1cc2cc(C=C(C#N)C#N)c(Cl)nc2cc1C	n	u	3.16µM	+	n	25.2
COc1ccc(Cn2c(-c3ccc(Br)cc3)c[n+]3ccccc23)cc1	n	n	n	49	n	57
O=C(N/N=C/c1ccc2c(c1)OCO2)c1cc(-c2ccco2)nc2ccccc12	n	x	n	x	x	x
COc1cccc(-c2cnc(C(O)c3c(C)cccc3C)[nH]2)c1 (stereo unspecified)	n	x	x	x	x	x
CCOc1ccc(NC(=S)N=Nc2c(O)[nH]c3ccccc23)cc1	n	n	n	n	n	12.6
CCc1ccc(NC(=O)CSc2nnnn2-c2cccnc2)cc1	n	n	n	n	n	n
COc1cc(NC(=O)c2ccc3nsnc3c2)cc(OC)c1OC	n	n	n	n	n	n
Cc1noc(-c2ccc(-c3noc(-c4ccc(C(F)(F)F)cc4)n3)cc2)n1	n	x	n	x	x	x
CS(=O)(=O)N1CCN(c2ccc(NC(=O)c3ccc(Br)o3)cc2)CC1	n	n	n	110	n	43
COc1ccc(CCNC(=O)c2ccc3c(c2)N(Cc2ccc(Cl)cc2)CCS3)c(OC)c1	n	x	n	x	x	x
C/C(=N\NC(=O)c1ccc(NS(=O)(=O)c2cccs2)cc1)c1ccc2c(c1)OCO2	n	n	n	n	n	n
CN(C)S(=O)(=O)N1CCC(n2nccc2NC(=O)CCCc2ccccc2)CC1	n	x	n	n	n	n
Cc1ccc(C)c(N2CCN(C(=O)C3CCN(Cc4nc(-c5cccc(Cl)c5)oc4C)CC3)CC2)c1	n	x	n	x	x	x
C/C(=N\NC(=O)c1nn(C)cc1Br)c1cccc(NC(=O)C(C)(C)C)c1	n	n	n	98	n	32
O=C(/C=C/Nc1ccc(F)cc1)c1ccc(Br)cc1	n	n	n	116	n	30
COc1ccc(N2C(=O)c3ccccc3NC2(C)C)cc1	n	n	n	73	n	n
CC(OC(=O)CCCC(=O)Nc1ccccc1)C(=O)c1ccccc1 (stereo unspecified)	n	x	n	n	n	n
O=C1CN(C(=O)/C=C/c2ccccc2F)c2ccccc2N1	n	n	n	75.5	n	27.4
Cc1ccc(/C=C/C(=O)N2CCN(c3ccc(F)cc3)CC2)o1	n	n	50µM	n	n	n
COc1ccccc1NC(=O)c1ccc2snnc2c1	n	n	x	42	n	n
CC(C)Oc1ccc(C(=O)CCN2CCOCC2)cc1	n	x	x	x	x	x
COc1ccc(NC(=O)C2C3C=CC(C3)C2C(=O)O)cc1 (stereo unspecified)	n	n	n	n	n	n
SMILES	TbPYK inhibitor	Giardia FBPA inh	Sm TGR inh	Shiga inhibitor	LmPK inhibitor	CHX counter
O=c1c2ccccc2nc(-c2ccco2)n1Cc1ccccc1	n	n	50µM	130	u	57
CC1=C/C(=N\N=C2\NC(=O)C(CC(=O)Nc3ccccc3)S2)CC(C)(C)C1 (stereo unspecified)	n	n	x	n	n	n
Cc1cc(C)nc(SCC(=O)OCC(=O)Nc2nc3ccccc3s2)n1	n	n	n	13.6	n	22.2
O=C(NNc1c2ccccc2nc2ccccc12)c1ccc(O)cc1O	n	n	n	n	n	n
O=C(CCl)Nc1ccc(Oc2cnc3ccccc3n2)cc1	n	n	n	n	n	30.2
O=c1c2ccc([N+](=O)[O-])cc2ncn1CCOc1ccccc1	n	n	x	54	n	20
CNCCCOc1cccc(Oc2ccccc2)c1	n	u	n	100	n	34
Cc1ccc(NC(=S)N/N=C2\CCCCC2C)cc1 (stereo unspecified)	n	n	n	95	n	44
Nc1ccc(C#Cc2ccccc2)cc1	n	n	n	64.1	n	40.7
CCN(C(=O)CSc1nnc(-c2ccccc2Cl)n1N)c1c(N)n(Cc2ccccc2)c(=O)[nH]c1=O	n	x	x	x	x	x
O=C1CC2C(CCC23OCCO3)c2ccc3ccccc3c21 (stereo unspecified)	n	x	x	x	x	x
O=C(CSc1nc2ccccc2o1)Nc1ccc(N2CCOCC2)c(Cl)c1	n	n	n	81	n	53
O=C1c2ccccc2C(Nc2ccc3c(c2)OCCO3)N1c1ccccn1 (stereo unspecified)	n	n	n	70	n	41
Cc1nc2ccccc2c(=O)n1Cc1ccco1	n	n	n	n	n	n
COc1ccccc1-c1cncnc1NCCNC(C)=O	x	n	x	x	x	x
Nc1ccccc1C(=O)NNC1=C(C(=O)C(F)(F)F)CCC1	n	n	n	94.7	n	46.3
Cc1cc(/C=N/O)c(C)n1-c1ccc(Br)cc1	n	n	n	n	n	n
COc1cccc(Nc2cc(C)c3ccccc3n2)c1	n	n	n	66.2	n	24.8
Cc1ccc2cc3cc(C(=O)NC4CC4)oc3nc2c1	n	n	n	n	n	26
O=C(NCC1CCCN(Cc2cccc(C(F)(F)F)c2)C1)c1ccc(F)cc1 (stereo unspecified)	n	n	n	n	n	n
CCOc1ccc(NC(=O)CN(c2ccc(OC)cc2)S(C)(=O)=O)cc1	n	n	n	121	n	98
COc1ccc(C2(C(=O)NCCc3ccccc3)CCCC2)cc1OC	n	n	n	n	n	n
CC(=O)c1cc(-c2ccccc2)n(CCC(=O)NCCc2ccccc2)c1C	n[15.4 µM]	x	n	x	x	x
CCN(CC)CCOC(=O)c1ccc(NC(=O)Cn2ncc3c([nH]c4ccc(C)cc43)c2=O)cc1	n	x	n	x	x	x
CC1(C)Cc2c(cnn2-c2cccc(F)c2)C(NC(=O)Cn2cccn2)C1 (stereo unspecified)	n	x	n	n	n	19
SMILES	TbPYK inhibitor	Giardia FBPA inh	Sm TGR inh	Shiga inhibitor	LmPK inhibitor	CHX counter
CN(C)C(=O)[C@]1(C)C[C@H]1[C@H](NC(=O)CNC(=O)[C@@H]1CCCN1C(=O)[C@]1(C)C[C@H]1[C@H](NC(=O)OCc1ccccc1)c1ccccc1)c1ccccc1	x	n	x	x	x	x
CCOC(=O)c1ccc(NC(=O)N2CCN(Cc3ccccc3)CC2)cc1	n	n	x	n	n	15
Cc1ccc2oc(=O)c3cc(C(=O)N(Cc4ccccc4)C(C)C)sc3c2c1	n	x	n	x	x	x
COc1ccc(NC(=O)C(=O)NCCO)cc1Cl	n	n	n	n	n	n
O=C(c1ccc2c(c1)N(Cc1cccc(Cl)c1)C(=O)c1ccccc1S2)N1CCOCC1	n	x	n	x	x	x
O=C(N/N=C/c1ccc(OC(=O)c2ccco2)cc1)c1ccc[n+]([O-])c1	n	x	x	x	x	x
CC1=C(/C=C/C(C)=N\NC(=O)c2ccncc2)C(C)(C)CCC1	n	n	n	n	n	13
CCOc1ccccc1NC(=O)N1CCCc2ccccc21	n	n	n	n	n	n
COC(=O)C(Cc1ccc(OC(=O)c2ccccc2Cl)cc1)N1Cc2ccccc2C1=O (stereo unspecified)	n	n	n	n	n	22
CCOc1ccc(S(=O)(=O)c2cc3cccc(OCC)c3oc2=O)cc1	n	x	n	x	x	x
C=CCn1c(SCC(=O)Nc2ccc(-c3nc4ccc(C)cc4s3)cc2)nnc1-c1ccccc1	n	n	n	84.1	n	42.0
CN1CCN(c2ccc(NC(=O)c3ccc(Br)o3)cc2)CC1	n	x	n	76	n	30
CC(=O)/C(N=Nc1ccc2c(c1)OCO2)=C(\C)O	n	n	n	107.8	n	73.9

Screening results from PubChem.
